NS1 inh: inhibitors of influenza NS1 protein function. 270,000 compounds, 0.4% hits. Potency, µM (top dose mostly 46.1 µM); note: actives are rising curves; nearly all actives have a fitted effect of over 50% in size
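Read-out: OD600 growth recovery of NS1-expressing budding yeast. Cells grown overnight at 30C in -URA glucose medium, washed, resuspended and diluted 1:100 in 2% galactose assay medium, pH 6.0. Same strain lacking NS1 served as positive control.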
Pf growth 96h: inhibits malaria parasite growth, 96 h. P. falciparum luciferase reporter growth, 96 h. Potency, µM (doses to about 28.7 µM), most hits filed as inhibitors. 320,000 compounds, 6.9% hits. AID 504834; active = well fitted inhibition curve with a large enough effect; inconclusive = small, poorly fitted or top-dose-only effect, or another doubt; inactive = no such curve, though single readings can be large or run the other way
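Cell-based qHTS: luciferase-tagged P. falciparum in erythrocytes (2% hematocrit, 0.05% parasitemia final) incubated with compounds for 96 hours, 37 C, 5% CO2; luciferase detection reagent then added and luminescence measured.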
CHX counter: counter-screen hit for Shiga toxin inhibitors, cycloheximide; max response, %; AID 2314; cell reporter, cycloheximide protein synthesis inhibition counterscreen; 300,000 compounds, 12% hits; in the data active = max response mostly above about 13%, no sharp cut-off; inactive = mostly below about 14%; note: read at 38.3 µM for the half of the compounds with a filed dose
SARS PLP yeast: SARS-CoV PLP inhibition in yeast. S. cerevisiae expressing SARS-CoV PLpro, growth rescue. 330,000 compounds, 0.19% hits. Potency, µM (doses to about 32.9 µM), hits mostly activators; note: nearly all actives have a fitted effect of over 55% in size
Shiga inhibitor: Shiga toxin inhibition. Vero cells, Shiga toxin protein synthesis inhibition reporter. inhibition, % at 38.7 µM. 290,000 compounds, 9.2% hits; in the data active = inhibition mostly above about 28%, no sharp cut-off; inactive = mostly below about 43%
Pf growth 48h: inhibits P. falciparum growth in the first generation, 48 h; P. falciparum luciferase growth in erythrocytes, 48 h; Potency, µM (titrated, usually from 28.7 µM), usual class: inhibitors; 310,000 compounds, 5.9% hits; AID 504832; active = well fitted inhibition curve with a large enough effect; inconclusive = small, poorly fitted or top-dose-only effect, or another doubt; inactive = no such curve, though single readings can be large or run the other way
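Luciferase-expressing P. falciparum in infected erythrocytes (2% hematocrit, 0.1% parasitemia final) in RPMI 1640/0.5% Albumax were exposed to compound for 48 hours at 37 C, 5% CO2; growth read as luminescence.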
Large screens that a line does not name were inactive. Only some compounds are listed: those with a hit (about 21% of all), similar ones and a draw of the others. Unless noted, calls come from the whole dose curve.

CCC1CCC(C(=O)NC(C(=O)Nc2ccc3c(c2)OCCO3)C(C)C)CC1 (stereo unspecified)	Pf growth 96h 9.3µM (no result: Pf growth 48h)
CCn1c(CNC(=O)COc2ccc(C(C)C)cc2)nnc1SCC(=O)Nc1ccc(F)cc1	Pf growth 96h 8.28µM (no result: Pf growth 48h)
O=C1C=C(c2ccoc2)N2CCC[C@H]2C1	none (no result: NS1 inh, Pf growth 96h, CHX counter, Shiga inhibitor, Pf growth 48h)
CCOC(=O)/C(=N\Nc1ccccc1[N+](=O)[O-])c1csc(N)n1	CHX counter 21
COc1ccc(OC)c(CN2CCN(C(=O)c3ccco3)CC2)c1	Pf growth 96h inconclusive
COC(=O)Nc1ccc2c(c1)Nc1ccccc1CC2	CHX counter active (no result: Shiga inhibitor)
O=[N+]([O-])c1cccc(/C=C/c2ccc3cccc(O)c3n2)c1	Pf growth 96h inconclusive, CHX counter 34.5, Shiga inhibitor 107.2
COc1ccc(CNC(=O)CCCn2nc(C)c3c(C)n(-c4ccc(C)cc4)nc3c2=O)cc1	Pf growth 96h inconclusive, Pf growth 48h inconclusive
COc1cc2c(cc1OC)C(C)N(C(=O)CCN1C(=O)C3C4C=CC(C4)C3C1=O)CC2 (stereo unspecified)	none (no result: Pf growth 96h)
Cc1cccc(OCCCN2CCOCC2)c1C	Pf growth 96h 6.6µM
COc1ccc(C2C3=C(CCCC3=O)Nc3nc(C(F)(F)F)nn32)c(OC)c1OC (stereo unspecified)	none
CC(Sc1nnc(-c2ccc(Cl)cc2Cl)n1Cc1ccccc1)C(=O)Nc1nccs1 (stereo unspecified)	Pf growth 96h 9.3µM, Pf growth 48h inconclusive
COC(=O)c1ccc(/C=N\N2CCN(Cc3ccc(C)cc3)CC2)cc1	none
Cc1cnc(NC(=O)c2ccncc2)s1	CHX counter 17.5, Shiga inhibitor 36.1 (no result: NS1 inh)
CCN(CC)c1ccc(S(=O)(=O)N2CCOCC2)cc1NC(=O)Nc1ccccc1	none (no result: NS1 inh, Pf growth 96h, CHX counter, Shiga inhibitor, Pf growth 48h)
O=C(CSc1nnc(-c2ccc(C(F)(F)F)cn2)s1)c1ccccc1	none
N#C/C(=C\C=C\c1ccccc1)C(=O)NCc1cccnc1	Pf growth 48h inconclusive
Cc1c(Cl)cccc1NC(=O)C(=O)NNC(=O)c1ccccc1F	none (no result: NS1 inh)
CC(=O)OC1CN2CCC1CC2 (stereo unspecified)	Pf growth 96h 4.8µM (no result: NS1 inh, CHX counter, SARS PLP yeast, Shiga inhibitor)
CCCN1C(=O)c2ccc(C(=O)Nc3ccc4c(c3)OCO4)cc2C1=O	Pf growth 96h inconclusive
CC1=C(C)/C(=N/OC(=O)c2cccc([N+](=O)[O-])c2)C=CC1=O	Pf growth 96h inconclusive, CHX counter 56, Shiga inhibitor 90, Pf growth 48h inconclusive
CCOC(=O)c1c(CNc2ccncc2)n(C)c2cc(Br)c(O)cc12	Pf growth 48h 0.33µM (no result: NS1 inh)
S=C(N/N=C/c1ccc2c(c1)OCO2)NC1CC2CCC1C2 (stereo unspecified)	Pf growth 96h 2.6µM, CHX counter 35, Shiga inhibitor 63, Pf growth 48h 2.1µM
CCc1ccc(NS(=O)(=O)c2ccc(C)c(C(=O)N3CCOCC3)c2)cc1	Pf growth 96h inconclusive
CCN1C(=O)C(CC(=O)Nc2ccccc2Cl)N(NC(=O)c2cccc(F)c2)C1=S (stereo unspecified)	Pf growth 96h inconclusive, Pf growth 48h inconclusive
CC(C)(C)C1=Nn2c(nnc2-c2ccccn2)SC1	Pf growth 96h 8.3µM (no result: Pf growth 48h)
COC(=O)c1cc(NC(=O)c2c(F)c(F)c(F)c(F)c2F)cc(C(=O)OC)c1	Pf growth 96h inconclusive, SARS PLP yeast inconclusive
COCCn1c(-c2cc(OC)c(OC)c(OC)c2)nc2oc3ccccc3c(=O)c2c1=O	none (no result: Pf growth 96h)
CCC(=O)N1CCc2nc(-c3ccccc3)sc2C1	CHX counter 25, Shiga inhibitor 69
CCCOc1cccc(-c2nc3ccccc3c(=O)o2)c1	Pf growth 96h inconclusive, CHX counter 51, Shiga inhibitor 79
CN(C1CCCCC1)S(=O)(=O)Cc1ccccc1	none (no result: Pf growth 96h)
CCOC(=O)[C@H]1[C@H]2COc3ccc(Br)cc3[C@@H]2N2C(=O)c3cc(OC)c(OC)cc3NC(=O)[C@@]12C	Pf growth 96h inconclusive, Pf growth 48h 9.3µM (no result: NS1 inh, CHX counter, Shiga inhibitor)
CCOc1c(Cl)cc(C(=O)Nc2ccccc2C(=O)O)cc1Cl	Pf growth 96h inconclusive
CCn1c2ccccc2c2c3ncc4cccn4c3ccc21	CHX counter 16
Oc1ccccc1CNc1ccc(Br)cn1	none
COc1ccc(-c2csc3nc(-c4cccnc4)nc(N4CCC(C(N)=O)CC4)c23)cc1OC	none
CC1CCCC(C)N1C(=O)CCN1C(=O)C2C3C=CC(C3)C2C1=O (stereo unspecified)	Pf growth 96h 1.65µM
CN(C)CCNC(=O)/C=C/c1cn(-c2ccccc2)nc1-c1cc2ccccc2oc1=O	Pf growth 96h 8.3µM (no result: NS1 inh)
O=S(=O)(c1ccc2ccccc2c1)N1CCN(C2CCN(Cc3ccccc3)CC2)CC1	Pf growth 48h inconclusive
Cc1ccc(CN2CCNC(=O)C2CC(=O)N(C)Cc2cnccn2)cc1 (stereo unspecified)	Pf growth 96h 13µM
O=C(CSc1nnc(-c2ccco2)n1Cc1ccccc1)c1ccc(F)cc1	NS1 inh inconclusive, CHX counter 36, Shiga inhibitor 60, Pf growth 48h inconclusive
COc1cc(OC)cc(OC(=O)C2CCN(S(=O)(=O)c3ccc(OC)c(OC)c3)CC2)c1	none (no result: NS1 inh, CHX counter, SARS PLP yeast, Shiga inhibitor)
CCN1c2ccccc2-c2nc3ccccc3n2C1c1cccs1 (stereo unspecified)	Pf growth 96h 3.7µM, Pf growth 48h 8.3µM
COc1ccc(CNCC(O)(c2ccccc2)c2ccc(Cl)cc2)cc1 (stereo unspecified)	Pf growth 96h 2.33µM, Pf growth 48h 2.33µM
CCCCOc1ccc(CC2CCC(=O)NC2=O)cc1 (stereo unspecified)	CHX counter 13
CNC(=O)c1sc(N2N=C3/C(=C/c4ccccc4)CCCC3C2c2ccccc2)nc1C (stereo unspecified)	Pf growth 96h 3.3µM, Pf growth 48h inconclusive
Cc1ccc2[nH]c3c(c2c1)CCN(C)C3	Pf growth 96h inconclusive
CCC1C(=O)n2nc(-c3ccccc3)cc2N=C1C (stereo unspecified)	Pf growth 96h inconclusive, CHX counter 40, Shiga inhibitor active, Pf growth 48h inconclusive
O=C(Nc1ccccc1O)c1cc(S(=O)(=O)N2CCOCC2)c(Cl)cc1Cl	Pf growth 48h 7.4µM
COc1cccc(/C=N/NC(=O)N/N=C/c2cccc(OC)c2O)c1O	Pf growth 96h inconclusive, CHX counter 25, Pf growth 48h inconclusive (no result: Shiga inhibitor)
COc1cccc(O)c1CN1CCC(C(=O)Nc2ccc(-c3cccc(C)c3)cc2)CC1	Pf growth 96h 4.15µM, Pf growth 48h 4.15µM
COc1ccc2[nH]c(=O)c(CN(Cc3cccs3)C(=S)Nc3ccccc3)cc2c1	Pf growth 96h 4.65µM, Pf growth 48h inconclusive
Cc1nc2sc(C(c3ccc(F)cc3)N3CCN(C(=O)c4ccco4)CC3)c(O)n2n1 (stereo unspecified)	none
Cc1cc(C(=O)NCCCn2ccnc2)cs1	none (no result: Pf growth 96h)
COc1ccc2sc(NC(=O)c3ccco3)nc2c1	CHX counter 23
C[C@@]12CCC(=O)C=C1C=C[C@H]1[C@H]3CC[C@](O)(CCC(=O)O)[C@]3(C)CC[C@@H]12	Pf growth 96h 6.4µM, Pf growth 48h inconclusive (no result: NS1 inh, CHX counter, SARS PLP yeast, Shiga inhibitor)
CCn1c(=O)n(CC)c2cc([N+](=O)[O-])c(N3CCNCC3)cc21	Pf growth 96h 5.9µM (no result: NS1 inh)
